Screening data from PubChem BioAssay.
Most compounds without a hit are left out; they make up all but 27% or so of the library.
CYP2C19 inhib – inhibitors of human CYP2C19 | P33261 | CYP2C19 Supersomes, luciferin-H EGE luminescence, 30 min | inhibition, % at 5 µM | hit rate 21% among 96,000;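 active = CYP2C19 inhibition above a set limit at 5 µM in the primary screen, cut at about 50% in these data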
CYP2C9 inh – inhibitors of human CYP2C9; hit rate 20% among 96,000; P11712; inhibition, % at 5 µM; CYP2C9 Supersomes, luciferin-H conversion, luminescence;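 active = blocking of liver enzyme CYP2C9 beyond about 50% at 5 µM, limit read from the data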
Cav32 inh – blocks human Cav3.2 T-type calcium channel. AID 449739. hit rate 4% among 100,000. B-score at 10 µM. Cav3.2-expressing cells, Fluo-4 calcium fluorescence FDSS; active compounds read low;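 active = single-dose well whose peak fluorescence ratio is a statistical outlier from its plate by either plate-standardised score or position-corrected B-score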
Target sequence (O95180 whole entry, looked up): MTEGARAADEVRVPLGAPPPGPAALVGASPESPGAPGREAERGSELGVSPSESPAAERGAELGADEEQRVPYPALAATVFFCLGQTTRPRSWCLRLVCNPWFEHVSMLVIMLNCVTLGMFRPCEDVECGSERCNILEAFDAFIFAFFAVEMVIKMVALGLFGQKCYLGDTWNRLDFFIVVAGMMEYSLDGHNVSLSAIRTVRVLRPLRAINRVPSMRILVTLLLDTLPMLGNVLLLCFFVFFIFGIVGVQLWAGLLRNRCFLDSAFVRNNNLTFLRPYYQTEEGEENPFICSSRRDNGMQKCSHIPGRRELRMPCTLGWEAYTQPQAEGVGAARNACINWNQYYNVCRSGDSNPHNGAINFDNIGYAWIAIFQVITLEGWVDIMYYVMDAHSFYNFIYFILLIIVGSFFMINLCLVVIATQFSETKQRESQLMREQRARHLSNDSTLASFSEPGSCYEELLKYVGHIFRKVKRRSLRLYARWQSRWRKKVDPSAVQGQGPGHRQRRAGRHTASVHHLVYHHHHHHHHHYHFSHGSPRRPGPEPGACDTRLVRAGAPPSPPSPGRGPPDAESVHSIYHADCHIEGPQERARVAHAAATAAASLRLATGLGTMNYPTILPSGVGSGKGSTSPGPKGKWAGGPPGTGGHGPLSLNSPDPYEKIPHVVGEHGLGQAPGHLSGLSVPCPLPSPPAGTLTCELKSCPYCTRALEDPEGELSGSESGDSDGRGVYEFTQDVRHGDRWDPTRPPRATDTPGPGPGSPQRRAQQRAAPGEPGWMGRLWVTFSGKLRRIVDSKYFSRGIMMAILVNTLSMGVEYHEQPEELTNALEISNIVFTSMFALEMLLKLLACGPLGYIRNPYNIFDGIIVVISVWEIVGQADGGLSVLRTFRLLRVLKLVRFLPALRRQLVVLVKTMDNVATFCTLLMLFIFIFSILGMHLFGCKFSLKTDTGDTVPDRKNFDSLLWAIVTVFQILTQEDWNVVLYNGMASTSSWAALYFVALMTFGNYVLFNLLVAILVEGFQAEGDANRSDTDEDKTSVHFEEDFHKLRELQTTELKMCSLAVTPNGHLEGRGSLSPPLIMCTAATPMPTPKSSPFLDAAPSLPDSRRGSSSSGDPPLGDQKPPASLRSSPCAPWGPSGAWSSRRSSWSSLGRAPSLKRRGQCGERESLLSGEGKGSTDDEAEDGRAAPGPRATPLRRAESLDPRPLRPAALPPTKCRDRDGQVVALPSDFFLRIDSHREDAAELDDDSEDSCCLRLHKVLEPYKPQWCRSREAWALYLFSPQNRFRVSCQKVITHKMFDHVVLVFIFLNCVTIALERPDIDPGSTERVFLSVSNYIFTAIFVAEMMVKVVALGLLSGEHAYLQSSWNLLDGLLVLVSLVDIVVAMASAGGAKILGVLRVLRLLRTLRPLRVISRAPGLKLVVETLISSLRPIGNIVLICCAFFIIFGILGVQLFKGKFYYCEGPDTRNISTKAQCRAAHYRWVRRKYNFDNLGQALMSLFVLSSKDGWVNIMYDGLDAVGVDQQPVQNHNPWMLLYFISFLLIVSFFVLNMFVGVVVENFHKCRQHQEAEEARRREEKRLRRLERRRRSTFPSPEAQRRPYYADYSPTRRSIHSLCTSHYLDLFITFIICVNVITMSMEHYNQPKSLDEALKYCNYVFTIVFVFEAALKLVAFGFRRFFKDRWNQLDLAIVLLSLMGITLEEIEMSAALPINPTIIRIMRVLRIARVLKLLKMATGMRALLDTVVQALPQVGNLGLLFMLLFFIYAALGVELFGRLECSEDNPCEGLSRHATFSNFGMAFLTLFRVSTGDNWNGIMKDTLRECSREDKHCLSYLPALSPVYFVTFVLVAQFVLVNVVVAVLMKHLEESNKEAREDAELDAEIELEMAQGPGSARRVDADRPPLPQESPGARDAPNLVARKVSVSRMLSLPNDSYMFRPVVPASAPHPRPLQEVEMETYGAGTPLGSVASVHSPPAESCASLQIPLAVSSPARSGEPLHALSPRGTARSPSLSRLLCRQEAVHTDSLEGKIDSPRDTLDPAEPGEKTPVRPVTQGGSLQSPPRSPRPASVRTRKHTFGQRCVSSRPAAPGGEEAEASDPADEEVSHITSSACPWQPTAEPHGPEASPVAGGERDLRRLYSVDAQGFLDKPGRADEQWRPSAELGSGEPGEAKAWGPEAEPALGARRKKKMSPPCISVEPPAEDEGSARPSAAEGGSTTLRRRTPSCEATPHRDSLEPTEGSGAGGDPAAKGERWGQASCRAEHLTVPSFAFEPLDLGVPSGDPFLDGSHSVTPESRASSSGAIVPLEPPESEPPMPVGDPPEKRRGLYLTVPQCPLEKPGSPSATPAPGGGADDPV
CYP2C9 activ – increases human cytochrome P450 2C9 activity; hit rate 1.4% among 96,000; recombinant CYP2C9, luciferin-H conversion, luminescence; active compounds read high; factor 1 = untreated enzyme, 0 = blocked; activation factor at 5 µM; P11712;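 active = activation factor of 2 or more for CYP2C9 at a 5 µM dose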
CYP2C19 activ – activators of human cytochrome P450 2C19; P33261; recombinant CYP2C19, luciferin-H EGE luminescence; active compounds read high; 0 = fully inhibited enzyme, 1 = untreated enzyme; activation factor at 5 µM; 96,000 tested, under 10 active; AID 1025;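 active = activation factor of at least 2 at 5 µM in the primary screen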
Each line names hits and unclear results; the compound was inactive in the other large screens.

Cc1ccc(/C=C/C(=O)N2CC(C)CC(C)C2)o1 (stereo not given)	none
CCOc1ccccc1C(=O)OCC(=O)Nc1ncc(C(F)(F)F)cc1Cl	CYP2C19 inhib 93
CC(C)(C)NC(=O)COC(=O)/C=C/c1ccccc1[N+](=O)[O-]	none
COc1ccc2[nH]c(=O)c(CN(CCc3ccccc3)Cc3nnnn3CC3CCCO3)cc2c1 (stereo not given)	CYP2C19 inhib 68
N#CC1=C(SCC(=O)NC2CC2)NC(=O)C(C#N)C12CCCCC2 (stereo not given)	CYP2C9 inh 67.9
Cc1ccc(CNC(=O)CCOc2ccc(C(C)(C)C)cc2)cc1	none
O=c1c2ccccc2nnn1CSc1nnc2sc3ccccc3n12	none (no result: Cav32 inh)
O=C(CN(C(=O)C1COc2ccccc2O1)c1ccccc1)NCC1CCCO1 (stereo not given)	CYP2C19 inhib 51
COCCCN1C(=O)c2ccc(C(=O)Nc3ccc(OC)cc3)cc2C1=O	none
S=c1[nH]nc(-c2ccc(Cl)cc2)n1Cc1ccccc1	none (no result: CYP2C19 inhib, CYP2C9 inh, CYP2C9 activ, CYP2C19 activ)
Cc1ccc(N(C)S(=O)(=O)c2cccc(C(=O)NC3=NCCS3)c2)cc1	CYP2C9 inh 69.3
Cc1nn(Cc2c(F)c(F)c(F)c(F)c2F)c(C)c1NC(=O)c1ccc(COc2ccc(F)cc2)o1	Cav32 inh -4.9
COc1cc(C2N(c3cccc(Cl)c3)C(=O)C3CCCN32)cc(OC)c1OC (stereo not given)	none
COc1ccc(C)cc1S(=O)(=O)N1c2ccccc2CC1C (stereo not given)	CYP2C19 inhib 96, CYP2C9 inh 96
COc1ccc(CCNc2ncnc3c2oc2ccccc23)cc1OC	CYP2C19 inhib 57
CCC(Sc1nc2ccccc2[nH]1)C(=O)Nc1cc(C)on1 (stereo not given)	none
C=CCn1c(C)cc(C(=O)CSc2nnc(Cc3ccccc3)o2)c1C	none
Cc1ccccc1[C@@H]1C(C#N)=C(N)S[C@H]1C(=O)c1ccccc1	CYP2C19 inhib 100, CYP2C9 inh 98
Cc1ccc(-c2nn(-c3cc(Cl)ccc3[N+](=O)[O-])c(=O)c3ccccc23)cc1C	Cav32 inh -4.6
Cc1ccc(N(CC(=O)Nc2cc(Cl)ccc2Oc2ccccc2)S(C)(=O)=O)cc1C	CYP2C19 inhib 99, CYP2C9 inh 98, Cav32 inh -5.9
O=C(c1ccco1)N1CCN(S(=O)(=O)c2ccc(S(=O)(=O)NC3CCCC3)cc2)CC1	none
Cn1c(=O)c2c(nc(CN3CCN(c4ccccc4)CC3)n2Cc2ccccc2Cl)n(C)c1=O	none
Cc1ccc(C2CC(c3ccccc3Cl)n3nc(N)nc3N2)cc1 (stereo not given)	none
CCC(C)Nc1nc(OC)nc(N(C)C#N)n1 (stereo not given)	none
Nc1c(C(=O)Nc2ccc(Cl)cc2)oc2ccccc12	CYP2C19 inhib 54.1, CYP2C9 inh 63.4 (no result: Cav32 inh)
COC(=O)C1=C(C(=O)OC)[C@@H]2N(C)c3ccc(OC)cc3[C@@]23C[C@@H](C(=O)OC)N(C(=O)NC2CCCCC2)C3=N1	none (no result: CYP2C19 inhib, CYP2C9 inh, CYP2C9 activ, CYP2C19 activ)
O=c1[nH]c2ccccc2nc1C(Cl)c1ccccc1 (stereo not given)	none
COCCN1C=C(C(=O)OC)C(c2cc(Br)c(OC)c(OC)c2)C(C(=O)OC)=C1	CYP2C9 inh 91
CCCCOC(=O)Nc1ccccc1C(=O)OC	none
O=C(NC1=NCCS1)C12CC3CC(C1)CC(C(=O)NC1=NCCS1)(C3)C2	none
CSc1cccc(NC(=O)c2nnn(Cc3ccccc3)c2N)c1	none
COc1cccc(CNc2cc(CSc3ccc(Cl)cc3)nc(C)n2)c1	CYP2C19 inhib 94, CYP2C9 inh 96, Cav32 inh -8.2
CCOc1ccc(C(=O)NCC(=O)OC2CCOC2=O)cc1OCC (stereo not given)	none
O=C(CSc1nnc(Cc2cccs2)n1Cc1ccco1)Nc1ccc(Cl)cc1Cl	CYP2C9 inh 61.9 (no result: Cav32 inh)
Cc1ccc(NC(=O)CCn2cccc2)cc1F	CYP2C19 inhib 96, CYP2C9 inh 61
COC(=O)c1ccc(NC(=O)CSC2=Nc3ccccc3C3CC=NN23)cc1 (stereo not given)	CYP2C19 inhib 67.7, CYP2C9 inh 69.3
COC(=O)CSC1=C(C#N)C(c2ccsc2)CC(=O)N1 (stereo not given)	none (no result: CYP2C19 inhib, CYP2C9 inh, CYP2C9 activ, CYP2C19 activ)
COc1ccc(-c2noc(CSc3nc4ccccc4c(=O)n3-c3ccc(C)cc3)n2)cc1	CYP2C19 inhib 63, CYP2C9 inh 66 (no result: Cav32 inh)
CCN(C(=O)c1cc(Cl)ccc1OC)c1ccccc1	CYP2C19 inhib 72
CCCCCc1nnc(NC(=O)C(=O)OCC)s1	none
CC(C)(C)OC(=O)NCCCC[C@H](NC(=O)c1nc[nH]c1C(=O)NC(c1ccccc1)c1ccccc1)C(=O)OC(C)(C)C	none (no result: CYP2C19 inhib, CYP2C9 inh, CYP2C9 activ, CYP2C19 activ)
COc1ccc(C(=O)C(OC(=O)c2ccc(C)c(NC(C)=O)c2)c2ccccc2)cc1 (stereo not given)	CYP2C9 inh 62
C[C@]12CC[C@@H]3c4ccc(O)cc4CC[C@H]3[C@@H]1C[C@@H](O)[C@@H]2O	Cav32 inh -4.6 (no result: CYP2C19 inhib, CYP2C9 inh, CYP2C9 activ, CYP2C19 activ)
COCCN(CC(=O)NCc1ccccc1)C(=O)CCC(=O)Nc1ccccn1	none
COCCn1c(N)c(C(=O)OCc2ccccc2)c2nc3ccccc3nc21	CYP2C9 inh 62
N#CC1=C(N)NC(SCC(=O)O)=C(C#N)C12CCCC2	none (no result: Cav32 inh)
Cc1ccc(Cn2nnc3c(=O)[nH]c(C4CCN(S(=O)(=O)c5ccccc5)CC4)nc32)cc1	CYP2C9 inh 78.7
COc1ccc(C(=O)OCC(=O)NCc2ccco2)cc1S(=O)(=O)N1CCN(c2cccc(Cl)c2)CC1	CYP2C19 inhib 98, CYP2C9 inh 96, Cav32 inh -7.4
Cc1ccc2[nH]cc(C(=O)CN3CCN(c4ccccc4F)CC3)c2c1	none
COC(=O)c1ccccc1OCCOc1ccccc1C(=O)OC	CYP2C19 inhib 62.4
C=CCOC(=O)C1=C[C@H](C2CC2)[C@@H](CCCO)[C@H](OCC)O1	none (no result: CYP2C19 inhib, CYP2C9 inh, CYP2C9 activ, CYP2C19 activ)
COc1cc(NS(=O)(=O)c2ccc(C)cc2)ccc1-n1cnnn1	CYP2C9 inh 72.2
CC(C)(C)n1nnnc1C(c1cccs1)N(Cc1ccc(Cl)cc1)CC1CCCO1 (stereo not given)	Cav32 inh -4.58
O=C(CCNS(=O)(=O)c1cccc2nonc12)NCCc1ccc(Cl)cc1	CYP2C19 inhib 74
Cc1noc(C)c1CN1C(=O)NC2(CCCCCCC2)C1=O	CYP2C19 inhib 61
CCOC(=O)c1cc2occc2n1CCCN1C(=O)c2ccccc2C1=O	CYP2C9 inh 87
CC(C)(C)c1[nH]nc2c1C(c1ccc(OC(=O)c3ccco3)cc1)C(C#N)=C(N)O2 (stereo not given)	CYP2C19 inhib 65, CYP2C9 inh 71
CCOC(=O)c1c(NC(=O)C2c3ccccc3Oc3ccccc32)sc(C(N)=O)c1C	CYP2C9 inh 78 (no result: Cav32 inh)
Cc1ccc(Cl)c(OCC(=O)Nc2ccc3c(c2)OCCO3)c1	none
CCOc1ncccc1C(=O)Nc1ccccc1C(=O)NCc1ccc2c(c1)OCO2	CYP2C9 inh 75
CC1(C)Cc2c(c(N3CCOCC3)nc3sc(C(=O)N4CCCCC4)c(N)c23)CO1	none
NC(=O)c1ncc(C(F)(F)F)cc1Oc1ccc(C(F)(F)F)cc1	CYP2C19 inhib 75.3
O=C(Cn1cc(C(=S)N2CCOCC2)c2ccccc21)N1CCOCC1	none (no result: Cav32 inh)
COc1cc(CO)cc(Br)c1OCC(=O)N1CCCCC1	CYP2C9 activ 2.2
CCOC(=O)Cn1c(S(=O)(=O)Cc2ccc(Cl)cc2)nc(-c2ccccc2)c1-c1ccccc1	CYP2C9 inh 50, Cav32 inh -5.6
